In the supplement of paper PMC10849652:
Targets with a hit are over-represented here; the source holds about 8,800 in all. About 0.5% of all pairs of compound and target were hits.

Experiments:
Test in all cases: log2 fold change, soluble protein after heating vs DMSO (PISA); higher = thermal stabilisation; K562 lysate, 10 uM; active = over 0.2 and 3.5 SD of the protein, either way, in both replicates (recomputed)
[1] = compound: C1=CC=C(C=C1)[C@H](COC2=CC3=C(C=C2)NC(=O)N3)NC(=O)C4=CC=CN(C4=O)CC5=CC(=C(C=C5)F)F
Outline: (§1)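 Following dounce homogenisation of K562 pellets in PBS pH 7.4 with 1 mM MgCl2, crude extract at 1 mg/mL protein was incubated for 30 min with 10 μM compound. Aliquots were then heated for 3 min over 48°C-58°C and pooled, NP-40 was added to 0.5% at 4°C, and soluble protein was recovered as the supernatant at 21,000xg for 90 min. Channel-sum-equalised TMTpro 16plex LC-MS/MS quantified this protein. Each value, from duplicates, is a log-two fold change in thermal stability relative to solvent controls.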

[2] = compound: CC1=C(SC2=C1C(=N[C@H](C3=NN=C(N32)C)CC(=O)N)C4=CC=C(C=C4)Cl)C
Outline: as §1

[3] = compound: CC1=C2C(=CC=C1)N=C(N(C2=O)C3=CC=CC=C3C)CN4C=NC5=C(N=CN=C54)N
Outline: as §1

[4] = compound: Cc1sc2c(c1C)C(c1ccc(Cl)cc1)=N[C@@H](CC(=O)OC(C)(C)C)c1nnc(C)n1-2
Outline: as §1

[5] = compound: c1ccc([C@@H]2C[C@H]2NC2CCNCC2)cc1
Outline: as §1

Measured: log2 fold change

ENO2 (UniProt P09104)
Chain of UniProt P09104 (P09104 whole entry, looked up): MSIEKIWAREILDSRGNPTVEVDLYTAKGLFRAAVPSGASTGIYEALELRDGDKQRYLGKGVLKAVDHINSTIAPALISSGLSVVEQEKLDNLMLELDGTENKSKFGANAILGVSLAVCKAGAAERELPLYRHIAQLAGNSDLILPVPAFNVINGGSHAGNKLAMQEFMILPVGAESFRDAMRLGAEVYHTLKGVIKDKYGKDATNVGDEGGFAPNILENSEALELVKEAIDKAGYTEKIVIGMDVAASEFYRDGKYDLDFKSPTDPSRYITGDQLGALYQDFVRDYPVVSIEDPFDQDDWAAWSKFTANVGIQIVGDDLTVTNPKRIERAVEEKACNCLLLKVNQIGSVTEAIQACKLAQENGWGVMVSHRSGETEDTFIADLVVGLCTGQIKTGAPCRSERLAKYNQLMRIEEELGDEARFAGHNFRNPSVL
inactive: [1] 0.019 | [2] -0.122 | [3] 0.037 | [4] -0.009 | [5] -0.153

FHOD1 (UniProt Q9Y613)
Chain of UniProt Q9Y613 (Q9Y613 whole entry, looked up): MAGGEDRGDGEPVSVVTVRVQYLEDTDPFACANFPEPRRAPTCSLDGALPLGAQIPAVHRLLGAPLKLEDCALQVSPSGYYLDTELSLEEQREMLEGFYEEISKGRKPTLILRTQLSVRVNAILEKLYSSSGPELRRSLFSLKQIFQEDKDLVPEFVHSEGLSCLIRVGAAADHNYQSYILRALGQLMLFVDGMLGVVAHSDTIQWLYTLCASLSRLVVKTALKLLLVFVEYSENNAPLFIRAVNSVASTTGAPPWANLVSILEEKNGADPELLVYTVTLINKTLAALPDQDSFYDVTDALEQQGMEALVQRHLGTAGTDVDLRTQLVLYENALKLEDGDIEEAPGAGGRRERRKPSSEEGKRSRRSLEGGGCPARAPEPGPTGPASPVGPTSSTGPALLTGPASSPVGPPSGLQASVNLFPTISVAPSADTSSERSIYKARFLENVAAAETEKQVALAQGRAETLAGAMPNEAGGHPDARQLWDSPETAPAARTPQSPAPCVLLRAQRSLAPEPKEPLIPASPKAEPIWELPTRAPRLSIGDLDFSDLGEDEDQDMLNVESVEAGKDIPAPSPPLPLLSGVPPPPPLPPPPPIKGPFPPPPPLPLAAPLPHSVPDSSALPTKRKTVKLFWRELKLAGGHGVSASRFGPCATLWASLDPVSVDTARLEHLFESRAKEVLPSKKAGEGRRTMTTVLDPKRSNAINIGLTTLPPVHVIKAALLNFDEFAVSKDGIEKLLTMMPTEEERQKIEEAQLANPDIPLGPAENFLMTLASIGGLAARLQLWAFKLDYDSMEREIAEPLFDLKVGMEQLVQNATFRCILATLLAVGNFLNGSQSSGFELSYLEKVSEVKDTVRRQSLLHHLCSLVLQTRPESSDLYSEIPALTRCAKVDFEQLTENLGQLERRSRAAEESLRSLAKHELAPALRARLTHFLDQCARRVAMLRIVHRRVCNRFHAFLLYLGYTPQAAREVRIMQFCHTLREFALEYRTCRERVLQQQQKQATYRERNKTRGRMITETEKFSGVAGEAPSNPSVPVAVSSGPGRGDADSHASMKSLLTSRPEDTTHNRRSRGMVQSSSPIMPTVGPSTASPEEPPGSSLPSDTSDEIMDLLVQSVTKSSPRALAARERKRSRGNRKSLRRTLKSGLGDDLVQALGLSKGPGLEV
inactive: [1] -0.041 | [2] 0.006 | [3] 0.043 | [4] 0.029 | [5] 0.027

FECH isoform 2 (UniProt P22830)
inactive: [1] 0.06 | [2] -0.101 | [3] -0.126 | [4] -0.229 | [5] -0.092

FBXO38 (UniProt Q6PIJ6)
inactive: [1] -0.007 | [2] 0.094 | [3] 0.007 | [4] 0.068 | [5] 0.013

EBP (UniProt Q15125)
Chain of UniProt Q15125 (Q15125 whole entry, looked up): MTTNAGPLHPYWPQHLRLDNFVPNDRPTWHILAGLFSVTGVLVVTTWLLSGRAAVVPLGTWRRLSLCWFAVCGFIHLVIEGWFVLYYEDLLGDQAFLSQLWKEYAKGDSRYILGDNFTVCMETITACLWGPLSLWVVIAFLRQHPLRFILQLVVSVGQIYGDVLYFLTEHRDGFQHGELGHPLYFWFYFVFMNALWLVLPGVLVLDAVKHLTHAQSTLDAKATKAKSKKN
inactive: [1] -0.011 | [2] -0.061 | [3] 0.022 | [4] 0.09 | [5] -0.141

FNTB (UniProt P49356)
Chain of UniProt P49356 (P49356 whole entry, looked up): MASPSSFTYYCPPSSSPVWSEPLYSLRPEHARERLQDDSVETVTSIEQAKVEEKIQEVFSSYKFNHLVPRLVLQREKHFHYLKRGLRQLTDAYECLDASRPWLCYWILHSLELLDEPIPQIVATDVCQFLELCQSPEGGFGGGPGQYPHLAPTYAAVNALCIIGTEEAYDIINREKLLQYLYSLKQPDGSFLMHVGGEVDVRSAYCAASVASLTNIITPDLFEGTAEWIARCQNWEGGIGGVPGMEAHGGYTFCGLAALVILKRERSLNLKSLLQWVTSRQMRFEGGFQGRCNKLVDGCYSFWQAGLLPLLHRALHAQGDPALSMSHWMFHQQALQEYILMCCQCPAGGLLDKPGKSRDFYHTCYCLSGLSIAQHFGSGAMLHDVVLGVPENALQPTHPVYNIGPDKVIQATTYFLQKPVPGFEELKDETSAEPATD
inactive: [1] 0.023 | [2] 0.135 | [3] 0.015 | [4] -0.008 | [5] 0.038

FBXO22 (UniProt Q8NEZ5)
Chain of UniProt Q8NEZ5 (Q8NEZ5 whole entry, looked up): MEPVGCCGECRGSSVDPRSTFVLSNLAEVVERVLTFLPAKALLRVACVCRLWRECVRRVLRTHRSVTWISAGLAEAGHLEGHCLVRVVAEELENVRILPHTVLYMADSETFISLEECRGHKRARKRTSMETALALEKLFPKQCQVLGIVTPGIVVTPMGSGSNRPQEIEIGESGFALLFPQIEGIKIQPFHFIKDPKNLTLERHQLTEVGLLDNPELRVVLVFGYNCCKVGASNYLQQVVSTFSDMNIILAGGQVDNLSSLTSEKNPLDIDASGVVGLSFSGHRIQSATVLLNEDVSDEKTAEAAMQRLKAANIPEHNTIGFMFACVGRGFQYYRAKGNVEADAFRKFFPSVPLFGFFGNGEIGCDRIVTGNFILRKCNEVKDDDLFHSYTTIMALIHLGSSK
inactive: [1] -0.007 | [2] -0.004 | [3] 0.03 | [4] 0.02 | [5] 0.083

DYNC1I2 isoform 2 (UniProt Q13409)
inactive: [1] -0.011 | [2] 0.253 | [3] -0.005 | [4] 0.082 | [5] 0.155

FAM53B (UniProt Q14153)
Chain of UniProt Q14153 (Q14153 whole entry, looked up): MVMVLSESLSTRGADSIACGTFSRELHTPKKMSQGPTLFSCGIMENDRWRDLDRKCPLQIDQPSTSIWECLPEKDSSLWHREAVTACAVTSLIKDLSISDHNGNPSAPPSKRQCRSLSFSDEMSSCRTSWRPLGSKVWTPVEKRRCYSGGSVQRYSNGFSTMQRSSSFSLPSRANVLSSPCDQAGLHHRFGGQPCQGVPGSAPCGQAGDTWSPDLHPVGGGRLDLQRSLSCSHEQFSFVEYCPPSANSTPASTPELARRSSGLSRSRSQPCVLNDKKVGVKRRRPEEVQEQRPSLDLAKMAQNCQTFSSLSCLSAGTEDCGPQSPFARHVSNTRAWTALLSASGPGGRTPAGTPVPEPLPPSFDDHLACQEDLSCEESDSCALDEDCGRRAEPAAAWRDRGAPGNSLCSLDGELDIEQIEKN
inactive: [1] 0.044 | [2] -0.039 | [3] 0.055 | [4] -0.088 | [5] 0.022

EWSR1 isoform 5 (UniProt Q01844)
Chain of UniProt Q01844 (Q01844 whole entry, looked up): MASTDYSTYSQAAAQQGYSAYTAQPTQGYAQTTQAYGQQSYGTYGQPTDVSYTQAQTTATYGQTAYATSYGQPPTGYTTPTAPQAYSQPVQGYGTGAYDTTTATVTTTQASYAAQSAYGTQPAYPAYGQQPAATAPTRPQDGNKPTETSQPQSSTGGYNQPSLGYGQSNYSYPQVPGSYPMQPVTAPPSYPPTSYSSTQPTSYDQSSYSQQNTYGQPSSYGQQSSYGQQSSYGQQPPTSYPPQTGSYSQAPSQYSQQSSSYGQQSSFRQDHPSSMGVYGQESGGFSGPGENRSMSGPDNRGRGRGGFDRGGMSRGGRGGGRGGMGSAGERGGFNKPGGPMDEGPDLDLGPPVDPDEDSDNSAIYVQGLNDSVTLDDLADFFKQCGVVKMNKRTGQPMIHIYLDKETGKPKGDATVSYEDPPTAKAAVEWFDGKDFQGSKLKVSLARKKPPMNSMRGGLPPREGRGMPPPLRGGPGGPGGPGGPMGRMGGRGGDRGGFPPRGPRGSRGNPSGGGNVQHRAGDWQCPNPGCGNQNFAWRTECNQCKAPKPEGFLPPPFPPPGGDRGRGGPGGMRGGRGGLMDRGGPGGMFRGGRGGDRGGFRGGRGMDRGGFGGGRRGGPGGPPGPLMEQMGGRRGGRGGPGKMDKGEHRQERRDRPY
inactive: [1] 0.047 | [2] -0.024 | [3] -0.012 | [4] 0.053 | [5] 0.002

EIF1 (UniProt P41567)
Chain of UniProt P41567 (P41567 whole entry, looked up): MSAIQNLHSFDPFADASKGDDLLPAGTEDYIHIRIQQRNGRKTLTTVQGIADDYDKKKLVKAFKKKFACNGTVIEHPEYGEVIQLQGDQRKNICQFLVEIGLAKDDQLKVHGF
inactive: [1] 0.146 | [2] -0.034 | [3] -0.031 | [4] -0.035 | [5] -0.114

GCLM (UniProt P48507)
Chain of UniProt P48507 (P48507 whole entry, looked up): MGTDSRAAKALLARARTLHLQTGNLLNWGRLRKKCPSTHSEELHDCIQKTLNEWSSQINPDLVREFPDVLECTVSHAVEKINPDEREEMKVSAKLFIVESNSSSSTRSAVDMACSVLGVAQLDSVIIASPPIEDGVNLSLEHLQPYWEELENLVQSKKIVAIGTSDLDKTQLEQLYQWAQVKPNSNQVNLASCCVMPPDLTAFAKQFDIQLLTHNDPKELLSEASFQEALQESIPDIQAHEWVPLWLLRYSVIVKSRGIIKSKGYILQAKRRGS
inactive: [1] 0.01 | [2] -0.041 | [3] 0.02 | [4] 0.008 | [5] 0.006

FBXO30 (UniProt Q8TB52)
Chain of UniProt Q8TB52 (Q8TB52 whole entry, looked up): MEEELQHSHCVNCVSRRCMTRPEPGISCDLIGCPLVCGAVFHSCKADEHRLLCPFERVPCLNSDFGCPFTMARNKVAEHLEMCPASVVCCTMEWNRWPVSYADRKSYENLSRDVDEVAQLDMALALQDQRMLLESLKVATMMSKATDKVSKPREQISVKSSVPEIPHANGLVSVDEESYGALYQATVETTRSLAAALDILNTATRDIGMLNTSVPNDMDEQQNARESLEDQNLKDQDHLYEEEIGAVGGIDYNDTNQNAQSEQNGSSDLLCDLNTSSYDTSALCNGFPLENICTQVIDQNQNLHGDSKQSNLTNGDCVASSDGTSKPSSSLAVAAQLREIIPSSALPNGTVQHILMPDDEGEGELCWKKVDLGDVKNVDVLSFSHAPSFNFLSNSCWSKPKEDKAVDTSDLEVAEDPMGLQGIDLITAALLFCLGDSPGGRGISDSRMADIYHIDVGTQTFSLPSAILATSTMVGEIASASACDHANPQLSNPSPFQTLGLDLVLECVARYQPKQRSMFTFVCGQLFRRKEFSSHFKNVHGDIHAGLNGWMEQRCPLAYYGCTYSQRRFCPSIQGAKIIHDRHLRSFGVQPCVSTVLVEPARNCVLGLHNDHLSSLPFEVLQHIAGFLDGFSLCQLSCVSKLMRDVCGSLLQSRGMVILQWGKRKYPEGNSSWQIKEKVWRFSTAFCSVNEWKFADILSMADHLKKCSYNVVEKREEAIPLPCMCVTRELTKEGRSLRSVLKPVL
inactive: [1] -0.034 | [2] 0.011 | [3] -0.041 | [4] 0.036 | [5] 0.12
